Measured values from ChEMBL document CHEMBL3988442, “University of Dundee, Small-Polar-MMV Screening Library” (2021).
For some assays here: Results with a measured potency or affinity are listed apart.

Key:
Parameters in all cases: scale not given: direction of the effect not stated beside the values
[1] = target: Protein translocase subunit SecA (Escherichia coli (strain K12)) (UniProt P10408); assay: Assay to Identify E. coli SecA ATPase Inhibitors; format: functional; conditions: 30 µM
[2] = target: T1, Ubiquitin-activating enzyme e1, putative (Leishmania donovani (strain BPK282A1)) (UniProt E9BSI1); assay: Leishmania donovani Ubiquitin Activating Enzyme (LdE1); format: functional; conditions: 30 µM
T1 sequence (whole entry): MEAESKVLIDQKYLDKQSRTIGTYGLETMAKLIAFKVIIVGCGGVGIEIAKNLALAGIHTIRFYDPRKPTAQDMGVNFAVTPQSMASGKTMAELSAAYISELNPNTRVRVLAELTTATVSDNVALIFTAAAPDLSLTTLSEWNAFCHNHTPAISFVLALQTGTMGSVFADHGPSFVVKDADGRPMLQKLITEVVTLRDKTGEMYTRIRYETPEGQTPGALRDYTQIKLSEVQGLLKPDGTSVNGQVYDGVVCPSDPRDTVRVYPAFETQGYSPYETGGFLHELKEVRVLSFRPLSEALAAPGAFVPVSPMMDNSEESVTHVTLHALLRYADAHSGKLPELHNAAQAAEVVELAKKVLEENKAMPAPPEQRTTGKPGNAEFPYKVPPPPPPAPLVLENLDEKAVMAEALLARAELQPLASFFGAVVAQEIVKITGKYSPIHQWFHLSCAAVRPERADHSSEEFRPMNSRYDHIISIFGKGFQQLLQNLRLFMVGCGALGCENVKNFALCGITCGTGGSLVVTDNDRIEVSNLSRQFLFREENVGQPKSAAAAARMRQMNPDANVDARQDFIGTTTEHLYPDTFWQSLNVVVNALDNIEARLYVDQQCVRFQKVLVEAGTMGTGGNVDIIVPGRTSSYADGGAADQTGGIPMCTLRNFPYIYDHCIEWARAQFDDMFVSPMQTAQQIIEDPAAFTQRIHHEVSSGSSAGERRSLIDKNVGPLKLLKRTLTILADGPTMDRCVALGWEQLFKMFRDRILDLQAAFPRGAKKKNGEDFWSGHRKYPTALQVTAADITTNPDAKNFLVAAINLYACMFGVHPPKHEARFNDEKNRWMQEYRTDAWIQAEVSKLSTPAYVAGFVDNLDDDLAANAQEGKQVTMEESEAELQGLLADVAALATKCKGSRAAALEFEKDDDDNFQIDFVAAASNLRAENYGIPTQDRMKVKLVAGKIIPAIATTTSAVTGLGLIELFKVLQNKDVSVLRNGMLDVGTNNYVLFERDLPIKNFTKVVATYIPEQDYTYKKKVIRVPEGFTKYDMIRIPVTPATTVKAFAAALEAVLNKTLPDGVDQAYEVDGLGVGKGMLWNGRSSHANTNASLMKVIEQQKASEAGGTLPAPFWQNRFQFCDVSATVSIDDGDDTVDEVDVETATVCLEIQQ

[3] = target: AMP-activated protein kinase, AMPK (Homo sapiens) (UniProt P54646+O43741+P54619+Q9UGJ0+Q9Y478+Q13131+Q9UGI9); assay: AMP-dependent Kinase enzyme assay. An in vitro enzyme assay that detects ADP turnover that is directly proportional to AMPK activity. This uses naive AMPK that is activated during the assay with MK-8722; format: functional; conditions: 30 µM
[4] = target: Sialic acid-binding Ig-like lectin 9 (Homo sapiens) (UniProt Q9Y336); assay: Hs-Siglec9 ALPHAscreen SOP 20170721; conditions: 10 µM
Trypanosoma cruzi = assay: Trypanosoma cruzi phosphomannomutase and mannose-1-phosphate guanylyltransferase assay; format: functional; conditions: 10 µM
[5] = target: T2, Arginase-2, mitochondrial (Homo sapiens) (UniProt P78540); assay: in vitro enzyme assay to detect the production of urea directly proportional to the activity of Arginase II; format: functional; conditions: 33.3 µM; further: in the data most compounds retested in dose-response had high values
T2 sequence (whole entry): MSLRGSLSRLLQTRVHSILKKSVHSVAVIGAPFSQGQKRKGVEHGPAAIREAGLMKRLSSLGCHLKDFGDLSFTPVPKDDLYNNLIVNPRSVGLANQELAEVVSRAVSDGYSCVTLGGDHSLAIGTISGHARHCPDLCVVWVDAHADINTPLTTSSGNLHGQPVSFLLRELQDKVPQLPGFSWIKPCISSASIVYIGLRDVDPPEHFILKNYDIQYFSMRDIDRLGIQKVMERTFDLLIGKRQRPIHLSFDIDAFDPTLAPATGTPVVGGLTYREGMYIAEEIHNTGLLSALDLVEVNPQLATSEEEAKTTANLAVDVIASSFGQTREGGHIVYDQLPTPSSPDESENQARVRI

[6] = target: T3, Proteasome subunit beta (Trypanosoma cruzi) (UniProt O96673); assay: Trypanosoma cruzi proteasome chymotrypsin-like activity (TcProtChymo) assay.; further: in the data most compounds retested in dose-response had high values; format: functional; conditions: 9.37 µM
T3 sequence (whole entry): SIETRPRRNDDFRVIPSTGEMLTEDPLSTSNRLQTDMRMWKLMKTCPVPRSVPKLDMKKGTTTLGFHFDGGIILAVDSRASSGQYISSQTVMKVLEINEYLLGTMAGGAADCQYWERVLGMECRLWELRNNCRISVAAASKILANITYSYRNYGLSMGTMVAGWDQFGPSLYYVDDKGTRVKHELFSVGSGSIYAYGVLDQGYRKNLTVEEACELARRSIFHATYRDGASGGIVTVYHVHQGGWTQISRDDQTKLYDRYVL

Homo sapiens = species on record: Homo sapiens; assay: To identify inhibition of the IFN signalling (Jak-Stat) pathway via expression of an eGFP reporter gene under the control of an IFN-stimulated response element (ISRE) containing MxA promoter.; format: functional; conditions: 30 µM
[7] = target: T4, Tyrosyl-tRNA synthetase, putative (Trypanosoma cruzi (strain CL Brener)) (UniProt Q4DSP6); assay: Trypanosoma cruzi tyrosyl tRNA synthetase (TcYRS) _High Tyrosine SOP; format: functional; conditions: 30 µM; further: in the data most compounds retested in dose-response had high values
T4 sequence (whole entry): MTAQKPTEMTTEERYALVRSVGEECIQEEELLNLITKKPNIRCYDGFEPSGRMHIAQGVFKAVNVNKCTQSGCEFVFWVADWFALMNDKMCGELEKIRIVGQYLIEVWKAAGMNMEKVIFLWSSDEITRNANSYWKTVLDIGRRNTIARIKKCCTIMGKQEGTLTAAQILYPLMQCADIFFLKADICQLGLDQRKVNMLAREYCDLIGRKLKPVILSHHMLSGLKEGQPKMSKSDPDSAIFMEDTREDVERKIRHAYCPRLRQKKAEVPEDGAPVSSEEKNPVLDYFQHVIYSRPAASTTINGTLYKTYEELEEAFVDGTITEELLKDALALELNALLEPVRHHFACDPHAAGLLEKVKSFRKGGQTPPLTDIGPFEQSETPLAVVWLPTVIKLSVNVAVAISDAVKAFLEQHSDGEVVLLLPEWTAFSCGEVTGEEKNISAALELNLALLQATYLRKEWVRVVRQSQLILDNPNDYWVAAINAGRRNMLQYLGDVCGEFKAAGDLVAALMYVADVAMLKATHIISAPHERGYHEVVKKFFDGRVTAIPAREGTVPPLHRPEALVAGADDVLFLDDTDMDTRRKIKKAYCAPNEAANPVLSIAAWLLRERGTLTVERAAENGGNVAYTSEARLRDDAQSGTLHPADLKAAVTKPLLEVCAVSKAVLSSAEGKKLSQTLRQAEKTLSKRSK

[8] = target: T4, Tyrosyl-tRNA synthetase, putative (Trypanosoma cruzi (strain CL Brener)); assay: Trypanosoma cruzi tyrosyl tRNA synthetase (TcYRS) SOP; format: functional; conditions: 30 µM
[9] = target: Chromo domain-containing protein 1 (Saccharomyces cerevisiae (strain ATCC 204508 / S288c) (Baker's yeast)) (UniProt P32657); assay: ScCHD-1 Enzyme Inhibition Assay; format: functional; conditions: 30 µM; further: in the data most compounds retested in dose-response had high values
Sequence of Chromo domain-containing protein 1 (Saccharomyces cerevisiae (strain ATCC 204508 / S288c) (Baker's yeast)) (P32657 whole entry, the tested form may be a part): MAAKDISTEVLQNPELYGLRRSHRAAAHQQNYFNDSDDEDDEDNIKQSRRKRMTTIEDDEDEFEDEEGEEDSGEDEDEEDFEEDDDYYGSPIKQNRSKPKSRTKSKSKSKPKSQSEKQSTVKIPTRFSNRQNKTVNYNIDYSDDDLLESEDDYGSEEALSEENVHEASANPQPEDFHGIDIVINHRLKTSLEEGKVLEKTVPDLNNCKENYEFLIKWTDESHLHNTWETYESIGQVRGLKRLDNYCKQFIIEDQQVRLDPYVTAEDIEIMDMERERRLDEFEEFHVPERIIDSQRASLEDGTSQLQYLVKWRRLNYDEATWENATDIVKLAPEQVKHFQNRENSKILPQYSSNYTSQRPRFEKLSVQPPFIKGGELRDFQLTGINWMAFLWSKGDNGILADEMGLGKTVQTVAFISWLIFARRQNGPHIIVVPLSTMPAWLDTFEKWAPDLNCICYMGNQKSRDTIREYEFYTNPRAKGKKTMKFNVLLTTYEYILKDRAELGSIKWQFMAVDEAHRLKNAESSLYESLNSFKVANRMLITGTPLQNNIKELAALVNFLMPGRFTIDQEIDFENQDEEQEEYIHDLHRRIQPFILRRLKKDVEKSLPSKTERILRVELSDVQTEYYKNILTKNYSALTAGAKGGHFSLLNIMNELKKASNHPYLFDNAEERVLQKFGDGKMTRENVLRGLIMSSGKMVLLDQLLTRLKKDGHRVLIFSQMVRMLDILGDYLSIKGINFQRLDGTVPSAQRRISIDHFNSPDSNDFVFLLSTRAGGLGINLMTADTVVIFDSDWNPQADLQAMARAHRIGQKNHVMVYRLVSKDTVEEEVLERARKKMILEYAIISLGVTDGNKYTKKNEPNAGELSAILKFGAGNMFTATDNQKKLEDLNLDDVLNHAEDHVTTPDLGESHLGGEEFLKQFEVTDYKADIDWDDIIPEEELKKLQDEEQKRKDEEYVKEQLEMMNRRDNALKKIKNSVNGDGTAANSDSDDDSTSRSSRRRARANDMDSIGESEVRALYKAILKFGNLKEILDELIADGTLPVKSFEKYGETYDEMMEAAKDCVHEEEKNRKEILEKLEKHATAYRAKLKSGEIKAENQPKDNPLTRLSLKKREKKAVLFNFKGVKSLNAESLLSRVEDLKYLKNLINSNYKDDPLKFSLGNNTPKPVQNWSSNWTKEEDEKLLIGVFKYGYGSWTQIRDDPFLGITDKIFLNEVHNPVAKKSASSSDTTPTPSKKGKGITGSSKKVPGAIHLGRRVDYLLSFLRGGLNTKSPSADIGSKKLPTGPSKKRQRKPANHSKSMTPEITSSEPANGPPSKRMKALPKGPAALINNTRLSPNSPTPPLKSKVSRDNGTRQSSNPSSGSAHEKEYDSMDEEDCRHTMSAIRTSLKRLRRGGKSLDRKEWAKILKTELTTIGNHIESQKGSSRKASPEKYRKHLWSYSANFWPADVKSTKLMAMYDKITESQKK

Sequence of Protein translocase subunit SecA (Escherichia coli (strain K12)) (P10408 whole entry): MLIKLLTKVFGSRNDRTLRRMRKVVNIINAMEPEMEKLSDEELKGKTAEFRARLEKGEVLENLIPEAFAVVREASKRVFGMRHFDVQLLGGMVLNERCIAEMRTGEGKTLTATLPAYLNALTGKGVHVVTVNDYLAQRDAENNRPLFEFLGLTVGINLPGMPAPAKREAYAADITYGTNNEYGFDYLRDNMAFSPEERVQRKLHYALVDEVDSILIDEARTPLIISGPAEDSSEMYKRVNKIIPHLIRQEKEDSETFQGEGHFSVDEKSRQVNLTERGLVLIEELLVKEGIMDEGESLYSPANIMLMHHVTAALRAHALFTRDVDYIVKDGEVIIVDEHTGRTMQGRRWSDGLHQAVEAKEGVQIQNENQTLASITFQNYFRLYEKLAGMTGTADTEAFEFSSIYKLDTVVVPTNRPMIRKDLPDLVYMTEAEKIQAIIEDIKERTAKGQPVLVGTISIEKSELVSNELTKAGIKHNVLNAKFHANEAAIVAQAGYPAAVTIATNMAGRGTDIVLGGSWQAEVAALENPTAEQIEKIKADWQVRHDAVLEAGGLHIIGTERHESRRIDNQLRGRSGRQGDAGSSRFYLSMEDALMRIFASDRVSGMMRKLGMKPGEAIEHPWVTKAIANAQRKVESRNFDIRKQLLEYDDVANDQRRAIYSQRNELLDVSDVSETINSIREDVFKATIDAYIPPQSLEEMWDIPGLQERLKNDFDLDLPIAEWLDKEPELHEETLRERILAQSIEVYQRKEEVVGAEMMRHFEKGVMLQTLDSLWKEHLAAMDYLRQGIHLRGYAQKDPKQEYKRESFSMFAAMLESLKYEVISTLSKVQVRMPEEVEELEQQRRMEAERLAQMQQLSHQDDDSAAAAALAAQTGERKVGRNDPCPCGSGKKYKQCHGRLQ
Sequence of Sialic acid-binding Ig-like lectin 9 (Homo sapiens) (Q9Y336 whole entry): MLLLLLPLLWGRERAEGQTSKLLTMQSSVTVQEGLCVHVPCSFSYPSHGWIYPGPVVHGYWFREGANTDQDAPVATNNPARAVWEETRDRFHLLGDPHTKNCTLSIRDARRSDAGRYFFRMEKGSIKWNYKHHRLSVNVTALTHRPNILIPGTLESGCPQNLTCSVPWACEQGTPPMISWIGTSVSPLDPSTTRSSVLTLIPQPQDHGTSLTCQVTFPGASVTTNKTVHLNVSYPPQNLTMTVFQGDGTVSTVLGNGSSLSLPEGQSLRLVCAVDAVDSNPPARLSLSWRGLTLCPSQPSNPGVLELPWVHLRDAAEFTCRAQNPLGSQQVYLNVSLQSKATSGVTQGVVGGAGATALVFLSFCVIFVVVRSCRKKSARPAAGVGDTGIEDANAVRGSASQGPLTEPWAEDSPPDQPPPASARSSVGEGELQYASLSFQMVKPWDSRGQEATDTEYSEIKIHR

| Compound | Percent Effect [1] [%] | Percent Effect [2] [%] | Percent Effect [3] [%] | Percent Effect [4] [%] | Percent Effect (Trypanosoma cruzi) [%] | Percent Effect [5] [%] | Percent Effect [6] [%] | Percent Effect (Homo sapiens) [%] | Percent Effect [7] [%] | Percent Effect [8] [%] | Percent Effect [9] [%] |
| --- | --- | --- | --- | --- | --- | --- | --- | --- | --- | --- | --- |
| CC(C)(C)c1cc(CN2CC[C@@H](NC(=O)c3cccnc3)[C@H](O)C2)n[nH]1 | -3.5 | 1.39 | -10.7 | 10.3 | 4.37 | 17.7 | 6.49 | 15.6 | 3.16 | 12.8 | -6.81 |
| CN1CCC(c2nnc(CN3CCC(O)CC3)n2C)CC1 | -3.38 | 8.22 | 6.23 | -1.15 | -1.76 | 1.82 | 8.87 | 1 | 4.3 | 15 | -4.74 |
| COc1c(CNCCNC(=O)Cc2ccc(F)cc2)c(C)nn1C | -1.17 | 13.5 | 1.18 | -2.01 | -7.52 | -4.99 | 13.1 | 12.1 | 1.98 | -18.3 | -8.36 |
| CCc1c(C)nc2n(c1=O)CC(C(=O)Nc1ccccc1F)CS2 (stereo not given) | -5.58 | 18.2 | -0.318 | 8.95 | 0.888 | -1.94 | 7.83 | 9.05 | 6.35 | 16.7 | -4.84 |
| Cc1nc(C)n(C2CCCN(C(=O)CCc3ccncc3)C2)n1 (stereo not given) | -5.25 | 16.2 | 0.169 | 8.78 | 2.34 | 4.17 | 6.34 | 0.916 | 12.9 | 11 | -8.81 |
| O=C(NCc1nnc2ccccn12)N1CCc2sccc2C1 | -3.42 | -6.33 | 6.9 | 2.84 | -1.33 | 1.94 | 7.89 | 11.1 | 2.08 | 7.59 | -7.88 |
| NC(=O)COc1cccc(C(=O)Nc2cnc3n2CCCC3)c1 | -4.34 | 6.94 | -7.99 | 1.81 | -1.26 | 6.18 | 10.7 | -0.649 | 8.42 | 15.4 | -3.57 |
| c1cnn(CC2CN(CC3CCCC3)CCO2)c1 (stereo not given) | -5.26 | 3.8 | -0.822 | 1.53 | 0.308 | 0.645 | 10.6 | -2.54 | 5.21 | -15.2 | -17.2 |
| N#Cc1cccc(SCCS(N)(=O)=O)c1 | -3.48 | 1.39 | -2.94 | 14.2 | 5.15 | -9.27 | 15.3 | 7.55 | 0 | 5.13 | -3.3 |
| O=C(CC1CC1)N1CC[C@H]2[C@@H]1CCC(=O)N2c1cccnc1 | 3.01 | 10.8 | 7.09 | -6.56 | -4.79 | 4.14 | 22.9 | 2.55 | 1.08 | 12.8 | -1.6 |
